# The sample as a whole holds a higher share of hits than the screen did.
# BL2 CD40 inh = inhibitors of CD40-induced NF-kB signaling, primary screen, BL2 cells, luciferase reporter, single point. CD40L-induced, 4 h. inhibition, % at 10 µM. actives 0.94% (n = 83,000);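 active means mean inhibition of at least 50% with a set share of replicates also reaching that level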;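 further: 0% = neutral control wells and 100% = IKK inhibitor VII at 50 µM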
# Active calls of the source: *; ! = not confirmed by another sample; [ ] = dose if it differs, or a comment.
SMILES,BL2 CD40 inh
OC[C@H]1[C@@H](c2ccccc2)C2(CN(Cc3ccccc3F)C2)N1Cc1ccccc1F,18[25 µM]
O=C(Nc1ccc(C(F)(F)F)cc1)N1C[C@@H]2N[C@H](C1)C2c1ccc(-c2ccccc2)cc1 (some centres not stated),70*!
Cc1cc(=O)n(CC(=O)O)c2ccccc12,3
CNC[C@@H]1Oc2ccccc2C(=O)N(C)C[C@H]1C,-6
COc1ccc2c3c([nH]c2c1)[C@H](CO)N(Cc1ccccn1)CC31CN(Cc2cccc(F)c2)C1,-8[25 µM]
O=C(Nc1ccc2[nH]ccc2c1)c1cccs1,-56
CO[C@@H](CN(C)S(=O)(=O)c1ccc(Cl)cc1)[C@H](C)CN(Cc1ccccc1Cl)[C@@H](C)CO,34*
Cc1ccnc(NC(=O)c2ccc(OCC3CCCO3)cc2)c1 (configuration not stated),87*
CCNC(=O)[C@H]1[C@H](CO)[C@H]2Cn3c(ccc(C4=CCCCC4)c3=O)[C@@H]1N2CCC(F)(F)F,-3[25 µM]
C[C@H](CO)N1C[C@H](C)[C@@H](CN(C)Cc2ccc(C(F)(F)F)cc2)Oc2ccc(NS(=O)(=O)c3ccc(Cl)cc3)cc2CC1=O,52*
C[C@H]1CN(C)C(=O)c2cc(N)ccc2O[C@@H]1CN(C)S(C)(=O)=O,-3
C[C@@H]1CN([C@@H](C)CO)C(=O)c2c(c3ccccc3n2C)-c2ccccc2CO[C@H]1CN(C)Cc1cccc(C(F)(F)F)c1,78*[25 µM]
O=C(CCN1CCC(c2ccccc2)C1)c1cccs1 (configuration not stated),35
Cc1ccc(NC(=O)CNC(=O)c2cccc(C)c2)nc1,58*
Cc1sc2nc(-c3ccco3)oc(=O)c2c1C,-31
COCC(=O)Nc1ccc2c(c1)C(=O)N(C)[C@H]1CC[C@H](CC(=O)N3CCc4ccccc4C3)O[C@H]1CO2,6[25 µM]
CN(C)C(=O)c1cccc(-c2ccc(C3[C@H]4CNC[C@@H]3N4S(=O)(=O)c3ccccc3F)cc2)c1 (some centres not stated),12[25 µM]
COc1cccc(NC(=O)/C=C/c2ccc(Cl)cc2)c1,16[25 µM]
CS(=O)(=O)c1ccc(C(=O)OCC(=O)NC(=O)C2COc3ccccc3O2)cc1[N+](=O)[O-] (configuration not stated),95*
COCC(=O)N1CC2(C1)CN(Cc1ccccc1F)[C@H](CO)c1[nH]c3cc(OC)ccc3c12,8[25 µM]
O=C(C[C@H]1C[C@@H]2c3cc(NC(=O)C4CCOCC4)ccc3O[C@@H]2[C@H](CO)O1)NCC(F)(F)F,-4[25 µM]
NC1=C(Br)C(=O)c2ncccc2C1=O,70*
CC(=O)N(C)C[C@@H]1Oc2ccc(NC(=O)NC(C)C)cc2CC(=O)N(C)C[C@@H]1C,1
O=C(Nc1ccc2c(c1)[C@@H]1C[C@H](CC(=O)N3CCOCC3)O[C@H](CO)[C@@H]1O2)NC1CCCCC1,5
CC=Cc1ccc2n(c1=O)C[C@@H]1[C@@H](CO)[C@H](C(=O)NC3Cc4ccccc4C3)N(CC3CC3)[C@H]21 (mixture of isomers),14[25 µM]
SMILES,BL2 CD40 inh
CCOC(=O)NCC(Cc1ccc(OCCc2nc(-c3ccccc3)oc2C)cc1)N/C(C)=C/C(=O)c1ccc(C(F)(F)F)cc1 (configuration not stated),25[25 µM]
O=C1C[C@@H](c2ccccc2)C(=O)N[C@H](c2ccccc2)C/C=C\C[C@H](c2ccccc2)N1,5[25 µM]
CC1CNCCN1S(=O)(=O)c1cccc2cnccc12 (configuration not stated),32*
N#C[C@@H]1[C@@H](c2ccc(-c3cccnc3)cc2)[C@H](CO)N1C(=O)C1CC1,-12
CCSc1nc2c([nH]1)c(=O)n(C)c(=S)n2C,0
C[C@@H]1CN([C@H](C)CO)C(=O)c2cccc(NC(=O)CCCCCC(=O)Nc3ccccc3N)c2O[C@@H]1CN(C)Cc1ccc(Cl)c(Cl)c1,5[25 µM]
c1ccc2[nH]c(-c3cscn3)nc2c1,-58
O=C(Cc1ccccc1)NC[C@H]1N[C@H](CO)[C@@H]1c1ccc(-c2ccccc2)cc1,-5[25 µM]
COc1ccc(NC(=O)N2C[C@@H]3N[C@H](C2)C3c2ccc(-c3cccc(OC)c3)cc2)cc1 (some centres not stated),-25
Cc1cc(C)c2c(N)c(C(=O)Nc3nccs3)sc2n1,70*
CC(C)NC(=O)N(C)C[C@@H]1Oc2ccc(N(S(C)(=O)=O)S(C)(=O)=O)cc2C(=O)N(C)C[C@@H]1C,1
Cc1ccc(C)c(C(=O)NCCN(C)C)c1,7
CN1CCN(C(=O)C[C@@H]2C[C@H]3c4cc(NS(C)(=O)=O)ccc4O[C@H]3[C@H](CO)O2)CC1,2[25 µM]
CCOC(=O)N1CCN(S(=O)(=O)c2ccc3c(c2)CCN3C(=O)C2CCC2)CC1,3
C/C=C/c1ccc([C@H]2[C@@H](CO)N(C(=O)CN(C)C)[C@@H]2CNC(=O)CC)cc1,-3[25 µM]
CCCCCCCCCCCCCCCC[n+]1ccccc1,99*
CN1CCN(C(=O)[C@H]2[C@H](CO)[C@H]3Cn4c(ccc(C5=CCCC5)c4=O)[C@@H]2N3S(C)(=O)=O)CC1,-13[25 µM]
CN1c2ccc(-c3ccc(F)cc3)cc2[C@@H]2[C@@H](CCN2S(=O)(=O)c2cccc(F)c2)[C@H]1CO,6[25 µM]
O=S(=O)(/C(=C\c1ccc(C(F)(F)F)cc1)c1nc2ccccc2[nH]1)c1ccccc1,60*
CNc1cc2ncnc(Nc3cccc(Br)c3)c2cc1N,-7[25 µM]
N#C[C@H]1[C@H](c2ccc(C#Cc3ccc(F)cc3)cc2)[C@H](CO)N1C(=O)C1CCCC1,-13
N#C[C@H]1[C@H](c2ccc(C3=CCCC3)cc2)[C@H](CO)N1C(=O)C1CC1,10
C[C@H]1CN([C@@H](C)CO)C(=O)c2cc(-c3cccnc3)cnc2O[C@H]1CN(C)C(=O)Nc1ccccc1,-10[25 µM]
O=C(Nc1ccccc1Cl)N1[C@@H]2CNC[C@H]1C2c1ccc(/C=C/c2ccccc2)cc1 (some centres not stated),58*!
CN1C(=O)c2cc(NS(C)(=O)=O)ccc2OC[C@H]2O[C@H](CC(=O)N3CCOCC3)CC[C@@H]21,3[25 µM]
SMILES,BL2 CD40 inh
O=C(Nc1ncccc1O)c1cc2ccccc2o1,-9
C[C@H](CO)N1C[C@H](C)[C@@H](CN(C)Cc2ccc(C(=O)Nc3ccccc3N)cc2)Oc2ccc(NC(=O)Cn3cnnn3)cc2C1=O,-2[25 µM]
NCC[C@@H]1CC[C@@H](NS(=O)(=O)c2ccc(Cl)cc2)[C@@H](CO)O1,-4[25 µM]
CNC(=O)C[C@H]1CC[C@@H]2[C@H](COc3ccc(NC(=O)c4ccccc4F)cc3C(=O)N2C)O1,-22[25 µM]
OC1CC2CCC(C1)N2CCCN1c2ccccc2Sc2ccc(Cl)cc21 (configuration not stated),54*
Cc1ccc(OCCCCn2cnc3ccccc32)cc1,1
COc1ccc(NC(=O)N(C)C[C@H]2OCc3cn(nn3)CCCC(=O)N([C@@H](C)CO)C[C@H]2C)c(OC)c1,-9[25 µM]
NCc1c(O)ccc2ccccc12,-3
Nc1c(C(=O)N2CCOCC2)sc2nc3c(cc12)CCC3,-51
N#C[C@@H]1[C@@H](c2ccc(C#Cc3ccccc3F)cc2)[C@H](CO)N1C(=O)c1cccnc1,-24[25 µM]
O=C(COC(=O)c1ccccc1[N+](=O)[O-])Nc1cccnc1Cl,-35
C[C@H]1CN([C@@H](C)CO)C(=O)c2c(c3ccccc3n2C)-c2ccccc2CO[C@H]1CN(C)Cc1cccc(C(F)(F)F)c1,10[25 µM]
COc1ccc(S(=O)(=O)N(C)C[C@H]2OCc3ccccc3-c3c(n(C)c4ccccc34)C(=O)N([C@H](C)CO)C[C@H]2C)cc1,4
O=C(C1CCC1)N1CC[C@@H]2[C@H]1c1cc(Br)ccc1N[C@@H]2CO,-27
Nc1ccc(S(N)(=O)=O)cc1N,-45

# Source: PubChem
